Tests used:
Test in all cases: PBM binding z-score (relative to random genomic background probes); higher = stronger binding; sequences stand for … in GC…GCGATTGACAGCGTAGAATGAAGG
[1] = test system: RARb homodimer (NR concentration 270 nM)
Summary of the method: (§1)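 Each nuclear receptor dimer, without ligand, was incubated for 1 h on custom Agilent 4×180K protein-binding microarrays. Binding was detected with antibodies against each partner (one per run), and scanned fluorescence was regression-normalized. The binding z-scores are referenced to random human genomic background probes.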

[2] = test system: RARg:RXRa (NR concentration 270 nM, RXRa partner concentration 90 nM)
Summary of the method: as §1

[3] = test system: RARg homodimer (NR concentration 270 nM)
Summary of the method: as §1

[4] = test system: RXRa DBDmut IVT, anti-RXR (DBD mutation: RXRa K156A/R161A, NR concentration 90 nM)
Summary of the method: as §1

[5] = test system: RXRa homodimer (NR concentration 180 nM)
Summary of the method: as §1

[6] = test system: THRa:RXRa (NR concentration 90 nM, RXRa partner concentration 90 nM)
Summary of the method: as §1

[7] = test system: THRa homodimer (NR concentration 90 nM)
Summary of the method: as §1

[8] = test system: VDR:RXRa (NR concentration 270 nM, RXRa partner concentration 90 nM)
Summary of the method: as §1

[9] = test system: VDR homodimer (NR concentration 270 nM)
Summary of the method: as §1

Sequence | PBM binding z-score [1] | PBM binding z-score [2] | PBM binding z-score [3] | PBM binding z-score [4] | PBM binding z-score [5] | PBM binding z-score [6] | PBM binding z-score [7] | PBM binding z-score [8] | PBM binding z-score [9]
TCTGCTAGGTCAACGATGGTCAGCGAATCTGCTA | 3.42 | 4.03 | 4.75 | 0.927 | 2.57 | 3.15 | 0.707 | 1.66 | -0.22
CAAAATAGGTCAAGAGGTCAAAGTCCGCTTCCCG | 6.03 | 8.39 | 7.82 | 2.72 | 8.82 | 4.28 | 1.76 | 6.53 | 3.91
ATATGTAGGTTACATCCGAGTCATTCAGGCTATG | 0.405 | 0.915 | 1.04 | 0.858 | 1.04 | 0.785 | 0.511 | 0.386 | 0.236
AATACAGGGTGATCGTAGGCCAGAGTACGCACAG | 0.66 | 0.545 | 0.556 | -0.0921 | 0.57 | 1.73 | 0.135 | 0.0765 | 0.376
TCTCGGAGGACACGAAAGGTGAGAGCTCGACATC | 2.24 | 1.64 | 1.99 | 0.659 | 0.812 | 2.51 | 0.549 | 0.263 | -0.374
CCTAGTTGGCCAAGGTCACACACGCTATAGGTAC | 4.08 | 4.16 | 4.16 | 2.02 | 4.27 | 3.96 | 3.61 | 4.02 | 3.38
TCGAGTAGGTTATGGGGGCATTCAGGGATGAAGA | 2.17 | 2.62 | 1.29 | 1.84 | 2.1 | 3.99 | 1.84 | 3.34 | 2.57
CGTCCAAGGTAAATGCTAGGTCAGTGAAAGCATT | 2.15 | 1.85 | 1.23 | 0.0865 | 0.316 | 2.53 | 1.11 | 0.355 | -0.194
AATACAGGATCACTAGGCCAGAGTAGGTACGAAT | 0.388 | 0.343 | 0.495 | -0.317 | 0.367 | -0.0476 | -0.262 | -0.235 | 0.0243
TCGAGTAGTTTACGGGGGCATTCAGGGATGAAGA | 1.53 | 2.16 | 1.57 | 2.09 | 1.48 | 3.55 | 1.05 | 3.09 | 3.23
CCTACTGGGCCAATGTCATTGATCAGTCAAAGCA | 0.109 | 0.114 | 0.0827 | -0.907 | -0.139 | -0.112 | -0.837 | -0.366 | -0.862
CAAACTAGGTCAAGGTCAAAGTAGGTTTGTGCCA | 5.18 | 6.25 | 6.86 | 3.11 | 6.11 | 4.6 | 3.96 | 5.54 | 4.8
TTTCCAAGGTGAAAGGTCGTTGATGCACGCCTTG | 2.58 | 4.16 | 1.99 | 0.408 | 5.33 | 3.76 | 1.38 | 3.38 | 1.38
CGAACTCGGTCACCAGGACAGTGAAGAGGTTGGA | 1.97 | 2.47 | 3.48 | 0.319 | 1.01 | 1.86 | 0.326 | 1.87 | 0.21
CCTACTGGGCCAAAGGTCATAGATTCCAATGCTC | 4.32 | 5.69 | 4.78 | 1.1 | 6.28 | 3.22 | 0.866 | 4.17 | 2.27
AATACAGGGTCGCTAGGCCAGAGTAGGTACGAAT | 0.921 | 1.37 | 1.37 | 0.47 | 1.52 | 1.09 | 0.0627 | 0.828 | 0.727
CGTCAAAGTTCAACTAAGGTAACGTATAGCACGC | 4.33 | 5.92 | 6.62 | 4.32 | 4.78 | 5.26 | 1.89 | 4.92 | 4.37
TCGAGTAGGTTACGGGCGCATTCAGGGATGAAGA | 0.216 | 0.276 | 0.202 | -0.064 | 0.599 | 0.304 | -0.327 | -0.354 | -0.375
CCGAGTAGGTTACGGGGGGGCATTCAGTGCGAAT | 3.09 | 4.41 | 4.19 | 2.7 | 2.73 | 4.4 | 3.04 | 5.49 | 4.76
CGAACTAGGTCACCAGGACAGTGATGAGGTTGGA | 3.53 | 4.4 | 5.41 | 1.28 | 3.45 | 3.42 | 2.08 | 2.17 | 1.13
TTACCAAGGTGAAAGGTCGTTGAAGCACGCCTTG | 2.64 | 4.3 | 2 | 0.879 | 5.84 | 3.57 | 0.624 | 3.42 | 1.29
CTATGTAGGTTAAGGGGGTCATTCGGTTTGAAAG | 3.85 | 5.36 | 3.97 | 2.56 | 5.74 | 3.79 | 1.93 | 7.56 | 6.78
CATACTAGGTCAAAGGTCAAAGTCGAGCCAACCA | 5.51 | 8.9 | 7.33 | 3.12 | 9.95 | 4.98 | 2.11 | 6.61 | 3.51
ATCGAAAGGTCGAAGGTGACTATACCCACCCGAA | 2.48 | 4.16 | 3.63 | 1.17 | 4.99 | 2.33 | 0.209 | 2.9 | 0.592
CGAACTAGGTCACCAGGCCAGTGAAGAGGTTGGA | 3.33 | 4.61 | 5.11 | 1.05 | 3.21 | 2.98 | 0.969 | 1.71 | 0.372
ATATGTAGGTTAGGGTCGTTCAGAAAGTAGGGAA | 2.05 | 1.69 | 1.16 | 1.52 | 2.44 | 2.85 | 1.95 | 2.57 | 2.55

Sequence | PBM binding z-score [1] | PBM binding z-score [2] | PBM binding z-score [3] | PBM binding z-score [4] | PBM binding z-score [5] | PBM binding z-score [6] | PBM binding z-score [7] | PBM binding z-score [8] | PBM binding z-score [9]
CGAACTAGGTCACCAGGACAGTGGAGAGGTTGGA | 3.32 | 4.53 | 5.51 | 1.04 | 3.27 | 3.34 | 1.78 | 1.99 | 0.74
ACTTACGGGTCAACGGGGTTATAGCACGCGTATA | 3.81 | 5.9 | 5.07 | 2.6 | 6.78 | 4.23 | 1.08 | 7.87 | 3.81
ATATGTAGGTTAGGGTCATTCGGAAAGTAGGGAA | 3.62 | 4.07 | 3.15 | 2.51 | 5.06 | 4.16 | 3.3 | 4.45 | 4.24
TCGAGTAGGTAACGGGGGCATTCAGGGATGAAGA | 1.54 | 2.02 | 1.09 | 1.75 | 1.74 | 3.76 | 1.33 | 3.38 | 2.49
CGAACTAGGTCACCAGTACAGTGAAGAGGTTGGA | 3.14 | 4.38 | 5.54 | 1.33 | 3.2 | 3.09 | 1.33 | 2.27 | 0.782
ATATCTAGGTTAGGGTCATTCAGAAAGTAGGGAA | 3.56 | 4.06 | 3.32 | 2.56 | 4.98 | 4.14 | 3.56 | 4.41 | 4.16
CGAACTAGGTCACCAGGAAAGTGAAGAGGTTGGA | 3.18 | 4.45 | 5.45 | 1.53 | 3.53 | 2.91 | 1.04 | 1.66 | 0.43
CCGAGTAGGTTACAAGGGGGCATTCAGTGCGAAT | 2.41 | 2.84 | 2.42 | 1.47 | 2.1 | 3.61 | 0.507 | 5.11 | 3.51
AGCTCTAGGTAAAAGTTCAGTGAATCCCGAGGAT | 2.44 | 1.57 | 1.62 | 0.637 | 1.46 | 1.14 | 0.029 | 0.974 | 1.69
ATATGTACGTTAGGGTCATTCAGAAAGTAGGGAA | 2.98 | 3.78 | 2.71 | 2.3 | 4.98 | 3.78 | 2.87 | 4.24 | 3.98
TCCAGTAGGTTACGGGGGCATTCAGGGATGAAGA | 2.45 | 3.99 | 3.38 | 2.49 | 3.03 | 3.96 | 1.63 | 4.04 | 3.69
TCTAGTTCGTCACGGAGGTCACACACGACGGGTA | 4.28 | 4.52 | 4.04 | 2.51 | 4.68 | 3.67 | 2.73 | 4.68 | 3.58
CGAACTAGGTCACCAGGACAGTGAGGAGGTTGGA | 3.41 | 4.5 | 5.36 | 1.05 | 3.49 | 3.34 | 1.7 | 1.83 | 0.667
CCGAGTAGGTTACGAGGGGGCATACAGTGCGAAT | 2.29 | 3.21 | 2.68 | 1.2 | 2.14 | 3.61 | 0.618 | 4.67 | 2.68
CCGAGTAGGTTACGAGGGTGCATTCAGTGCGAAT | 0.573 | 0.908 | 0.734 | 0.804 | 1.18 | 1.71 | -0.985 | 4.73 | 3.12
CTATGGAGGTTAAGGGGGTCATTCAGTTTGAAAG | 4.08 | 5.71 | 4.46 | 3.59 | 6.48 | 4.04 | 2.95 | 8.03 | 6.81
GATACAAGGTCAGCTAGAGGCCAGAGTATGGAAA | 3.93 | 6.83 | 6.32 | 2.06 | 4.28 | 3.44 | 1.18 | 3.19 | 1.09
CCTTACGGGTCAAGGTAATAGCACGGGTGGTACG | 2.82 | 4.6 | 4.42 | 0.648 | 4.79 | 2.66 | 0.382 | 2.65 | 0.423
CCTTACCGGTCAAGGTTATAGCACGGGTGGTACG | 2.84 | 2.53 | 3.33 | -0.447 | 1.46 | 1.74 | 0.941 | 0.829 | 0.853
CCTGCTAGTTCATGGTCAGCTAATCTACAGTATG | 0.96 | 0.833 | 1.06 | 2.43 | 0.309 | 0.298 | -0.142 | 0.708 | 1.09
ATATGTAGGTTAGCGGGGGTCATTCAGACTAGGC | 4.17 | 5.25 | 4.26 | 2.7 | 6.22 | 4.82 | 2.75 | 6.4 | 5.45
CAAAATAGGTCAAGGTCAAAGTCGGTTTGTGCCA | 5.46 | 6.53 | 7.1 | 2.89 | 6.48 | 4.48 | 3.55 | 5.51 | 3.72
ATATGTAGGTTCCATCCGGGTCATTCAGGCTATG | 2.11 | 1.65 | 1.19 | 0.91 | 2.18 | 3.44 | 2.32 | 3.22 | 2.91
TTTAGTTGGTCAAAGGTCACACACTCGAAATGCG | 5.1 | 7.25 | 6.17 | 1.17 | 8.07 | 4.04 | 2.03 | 5.36 | 2.6
CAAACTAGGCCAAGGTCAAAGTCGGTTTGTGCCA | 3.85 | 4.2 | 4.17 | 2.06 | 3.91 | 3.77 | 2.36 | 4.19 | 3.23
CGAACTAGGTCAAAGGAAAGTGAAAGGCGACGTA | 2.25 | 3.46 | 4.01 | 1.15 | 2.39 | 1.95 | 0.083 | 0.89 | 0.538
